Compound activity deposited in PubChem by National Center for Advancing Translational Sciences (NCATS).
Pf growth 96h: P. falciparum growth inhibition at 96 hours; P. falciparum luciferase reporter growth, 96 h; 320,000 compounds, 6.9% hits; Potency, µM (titrated, usually from 28.7 µM), hits mostly inhibitors
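Compounds incubated with erythrocytes infected by luciferase-expressing P. falciparum (2% hematocrit, 0.05% parasitemia final) for 96 hours, 37 C in 5% CO2. Growth inhibition scored as decreased luciferase luminescence.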
LASV entry inh: inhibitors of Lassa virus binding or cell entry; Lassa virus pseudotype entry inhibition, cell reporter; Potency, µM (top dose mostly 37.9 µM), usual class: inhibitors; 300,000 compounds, 1.2% hits; calls by dose curve; tested in HEK293 cells; also: nearly all actives have a fitted effect of over 50% in size
HCV inhibitor: HCV inhibition; Huh7.5.1 HCVcc-Cre infection, luciferase reporter, 44 h; Potency, µM (series often up to 41.8 µM), hits mostly inhibitors; 340,000 compounds, 3.4% hits
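A cell-based infection assay in which seeded cells (1,000 per well) receive test compound after 4 h, are inoculated with HCVcc-Cre at approximately 0.5 moi, and are incubated 44 h before luminescence detection.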
HCMV antiviral: inhibitors of human cytomegalovirus; HFF cells, HCMV-luciferase reporter, 72 h; hits give low values; AID 1259415; 410,000 compounds, 4.5% hits; activity change, negative = inhibition, % at 57.5 µM; in the data active = activity change below about -60%; inconclusive = no clear call, values can overlap the other calls; inactive = above about -39%
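Luciferase read-out from HCMV-luciferase-infected HFFs (MOI 1 PFU/cell) 72 h post infection at 37C; compounds added after 16 h cell attachment; activity normalized between buffer-only basal and Salinomycin (10uM) inhibitor controls.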
Pf growth 48h: P. falciparum growth inhibition at 48 hours (one generation); 310,000 compounds, 5.9% hits; Potency, µM (highest dose often 28.7 µM), most hits filed as inhibitors; P. falciparum luciferase growth in erythrocytes, 48 h
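A one-generation exposure of luciferase-tagged malaria parasites in RPMI 1640/Albumax erythrocyte culture, 37 C and 5% CO2. Inhibition is inferred from decreased luminescence after adding detection reagent.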
MARV entry inh: blocks Marburg virus binding to or entry into cells; Marburg virus pseudotyped entry inhibition, cell reporter; Potency, µM (top dose mostly 37.8 µM), actives largely listed as inhibitors; 300,000 compounds, 1.8% hits; calls by dose curve; tested in HEK293 cells
Each line names hits and unclear results; the compound was inactive in the other large screens; ! = a repeat was not active. Only some compounds are listed: those with a hit (about 14% of all), similar ones and a draw of the others. Unless noted, calls follow the shape of the dose curve; as a rule, active = well fitted inhibition curve with a large enough effect; inconclusive = small, poorly fitted or top-dose-only effect, or another doubt; inactive = no such curve, though single readings can be large or run the other way.

CC(=O)OCCCn1c(C)[n+](C)c2cc(Cl)c(Cl)cc21	Pf growth 48h 5.2µM (no result: LASV entry inh, MARV entry inh)
CCOC(=O)CC1(O)CSc2nc(N)cc(=O)n21 (stereo not drawn)	HCMV antiviral -77 (no result: Pf growth 96h, LASV entry inh, HCV inhibitor, Pf growth 48h, MARV entry inh)
Cc1cc(F)ccc1NC(=O)C1CSC2(C)CCC(=O)N12 (stereo not drawn)	MARV entry inh inconclusive
CC(C)N(C(=O)c1cc2c(Cl)nc3ccccc3c2s1)C1CCCCC1	none (no result: Pf growth 96h, HCV inhibitor, Pf growth 48h)
CC(CN1CCCCC1)C(=O)NNC(=O)C12CC3CC(CC(C3)C1)C2 (stereo not drawn)	Pf growth 96h 12µM
COc1ccc(C(=O)N/N=C\c2coc3ccc(Cl)cc3c2=O)cc1	HCMV antiviral -63 (no result: LASV entry inh, MARV entry inh)
CCOC(=O)c1csc(NC(=O)c2cc(=O)c3ccccc3o2)n1	Pf growth 96h 0.0738µM (no result: LASV entry inh, MARV entry inh)
O=C(NCC(c1ccco1)N1CCc2ccccc21)C(=O)Nc1ccc(F)cc1F (stereo not drawn)	Pf growth 96h inconclusive, LASV entry inh inconclusive, HCV inhibitor inconclusive, Pf growth 48h inconclusive
COc1ccc(NC(=O)C2CCN(S(=O)(=O)c3ccc(C)cc3)CC2)cc1OC	Pf growth 96h 5.2µM
O=C(N/N=C/c1ccc(N2CCOCC2)s1)c1ccccc1Br	Pf growth 96h inconclusive, MARV entry inh inconclusive
Cc1nc(SCC(=O)Nc2ccc(CN3CCCC3)cc2)c2c(C)c(C)sc2n1	Pf growth 96h 13µM, LASV entry inh inconclusive, HCV inhibitor inconclusive, Pf growth 48h 9.3µM, MARV entry inh inconclusive
Cn1ccnc1C1CCCCN1Cc1nc(-c2ccc(Cl)cc2)no1 (stereo not drawn)	Pf growth 96h inconclusive, Pf growth 48h 11.7µM (no result: LASV entry inh, MARV entry inh)
CCN(CC(=O)Nc1cc(C)nn1-c1nc(C)cc(C)n1)Cc1ccccc1	Pf growth 96h 4.15µM, LASV entry inh inconclusive, HCV inhibitor inconclusive, HCMV antiviral inconclusive, MARV entry inh inconclusive (no result: Pf growth 48h)
OCCN1CCN(c2ncnc3c2ncn3[C@H]2CN(Cc3cccnc3)C[C@@H](CO)O2)CC1	none (no result: Pf growth 96h, LASV entry inh, HCV inhibitor, Pf growth 48h, MARV entry inh)
CN(C)c1ccc(NC(=O)Nc2cccc(Cl)c2)cc1	HCV inhibitor inconclusive
O=C(C1CCCN(S(=O)(=O)c2cccc3nsnc23)C1)N1CCN(c2ccccn2)CC1 (stereo not drawn)	HCV inhibitor inconclusive, HCMV antiviral -64.8, Pf growth 48h 11.7µM, MARV entry inh inconclusive
O=C1CSC(c2cn(-c3ccccc3)nc2-c2cc3ccccc3o2)N1Cc1ccccc1 (stereo not drawn)	Pf growth 96h 4.1µM, HCV inhibitor inconclusive, MARV entry inh inconclusive (no result: Pf growth 48h)
CN1C2CCC1CC(OC(=O)c1c[nH]c3ccccc13)C2 (stereo not drawn)	Pf growth 96h inconclusive, HCV inhibitor inconclusive, Pf growth 48h 11.7µM!, MARV entry inh inconclusive
CC(C)(C)OC(=O)[C@H](Cc1ccccc1)NC(=O)c1nc[nH]c1C(=O)N[C@@H](CCCCN)C(=O)OC(C)(C)C	HCMV antiviral -68 (no result: Pf growth 96h, LASV entry inh, Pf growth 48h, MARV entry inh)
C[Se]CC[C@H](N)C(=O)O	none (no result: LASV entry inh, HCV inhibitor, HCMV antiviral, MARV entry inh)
O=c1c2c3c(sc2n(CCN2CCOCC2)c(=O)n1C1CCCCC1)CCCCC3	none (no result: Pf growth 96h, LASV entry inh, HCV inhibitor, Pf growth 48h, MARV entry inh)
Cc1cc(-c2ccc(C)c(S(=O)(=O)N(C(C)C)C3CCCCC3)c2)on1	none (no result: Pf growth 96h, HCV inhibitor, Pf growth 48h, MARV entry inh)
COc1ccc(C(=O)NCCc2ccc(C)cc2)cc1OC1CCN(C(C)=O)CC1	none
CC1=C(C(=O)OC2CCCCC2)C(c2ccccc2Br)NC(=O)N1 (stereo not drawn)	HCMV antiviral inconclusive (no result: LASV entry inh, MARV entry inh)
COCCCNC(=O)C1CC(=O)OC1c1ccc(OC)c(OC)c1 (stereo not drawn)	none (no result: Pf growth 48h)
CCn1c(C)[n+](CCOC(C)=O)c2cc(Cl)c(Cl)cc21	LASV entry inh inconclusive, HCMV antiviral inconclusive, Pf growth 48h 2.3µM
COC(=O)c1cc2sc(C)cc2n1Cc1nc(-c2cccc(Br)c2)oc1C	none (no result: Pf growth 96h, LASV entry inh, HCV inhibitor, Pf growth 48h)
CCOc1ccccc1C(=O)Nc1cc(OC)ccc1OC	Pf growth 96h inconclusive, HCV inhibitor inconclusive, MARV entry inh inconclusive
COc1ccc(N2CCN(C(=O)Cn3c(-c4cccs4)cc4ccccc43)CC2)cc1	none (no result: Pf growth 96h, HCV inhibitor, Pf growth 48h, MARV entry inh)
CCOc1cccc2sc(N(CCCN(C)C)C(=O)c3ccc(S(=O)(=O)N(C)c4ccccc4)cc3)nc12	Pf growth 96h inconclusive, HCV inhibitor inconclusive, Pf growth 48h inconclusive (no result: LASV entry inh, MARV entry inh)
CCN(CC)CCOC(=O)c1ccc(NC(=O)c2ccc(Cl)c(S(=O)(=O)N3CCCCCC3)c2)cc1	Pf growth 96h 4.1µM, LASV entry inh inconclusive, HCV inhibitor inconclusive, HCMV antiviral inconclusive, Pf growth 48h inconclusive, MARV entry inh inconclusive
